# MARV entry inh = blocks Marburg virus binding to or entry into cells; Potency, µM (doses to about 37.8 µM), actives largely listed as inhibitors; 300,000 compounds, 1.8% hits; Marburg virus pseudotyped entry inhibition, cell reporter; AID 540276; calls by dose curve; tested in HEK293 cells
# HCV inhibitor = inhibitors of hepatitis C virus infection; 340,000 compounds, 3.4% hits; Huh7.5.1 HCVcc-Cre infection, luciferase reporter, 44 h; Potency, µM (doses to about 41.8 µM), actives largely listed as inhibitors; AID 651820; active means well fitted inhibition curve with a large enough effect; inconclusive means small, poorly fitted or top-dose-only effect, or another doubt; inactive means no such curve, though single readings can be large or run the other way
#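 Cells seeded at 1,000/well and cultured 4 h, then compounds added followed by HCVcc-Cre virus (~0.5 moi). After 44 h further culture, luciferase substrate was added, plates held 15 min at room temperature, and luminescence read for 15 sec.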
# Lassa entry inh = inhibitors of Lassa virus binding or cell entry | Potency, µM (doses to about 37.9 µM), hits mostly inhibitors | Lassa virus pseudotype entry inhibition, cell reporter | 300,000 compounds, 1.2% hits | AID 540256; calls by dose curve; tested in HEK293 cells; further: nearly all actives have a fitted effect of over 50% in size
# HCMV antiviral = blocks human cytomegalovirus replication. HFF cells, HCMV-luciferase reporter, 72 h; stronger effect = lower value. activity change, negative = inhibition, % at 57.5 µM. 410,000 compounds, 4.5% hits; in the data active means activity change below about -60%; inconclusive means no clear call, values can overlap the other calls; inactive means above about -39%
#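 Screen run at 2 compound doses on HFFs infected with reporter HCMV, MOI 1 PFU/cell. Luciferase activity from cell lysates at 72 h post infection gave inhibition relative to buffer-only and Salinomycin wells.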
# FMDV inh = foot and mouth disease virus antiviral activity; 410,000 compounds, 1.2% hits; FMDV antiviral cell-based qHTS; Potency, µM (titrated, usually from 57.9 µM), most hits filed as inhibitors; calls by dose curve; tested in HEK293T cells; further: read-out not given here; nearly all actives have a fitted effect of over 45% in size
# Numbers stand for hits; n = inactive; u = inconclusive; x = no result given. Compounds with a hit are over-represented: about 7.9% of the library has one in this group of screens.
SMILES,MARV entry inh,HCV inhibitor,Lassa entry inh,HCMV antiviral,FMDV inh
COC(=O)c1sc2ncccc2c1OCc1cccc(Cl)c1,n,n,n,-102.0,n
O=C(CCNS(=O)(=O)c1ccc(Cl)cc1)N1CCCC1,n,n,u,-71,n
CCOc1c(C(N)=O)c(-c2ccccc2)c2c(=O)[nH]c3ccccc3n12,n,n,n,-60,n
Cc1cc(C)c(S(=O)(=O)Nc2ccc3c(c2)CCC3)c(C)c1,7.3µM,11µM,u,-85,n
O=C(Cn1ncc(Cl)c(Cl)c1=O)Nc1ccc2c(c1)OCO2,x,u,x,-101.9,35.5µM
CN(Cc1cccs1)c1ncnc2sccc12,n,11.2µM,n,-77.8,u
O=C(NCc1nnc2n1CCN(C(=O)/C=C/c1ccccc1)CC2)c1cccc(F)c1,x,x,x,x,n
CCc1ccc(NC(=O)CN2C(=O)C(c3ccc(F)cc3)=NC2(C)C)cc1,n,x,n,u,n
O=C(Nc1ccccc1N1CCCCC1)C1CCN(S(=O)(=O)c2ccccc2C(F)(F)F)CC1,u,u,u,-61.0,n
COc1ccccc1Cn1c(=S)[nH]c2ccccc2c1=O,n,n,n,n,n
NC(Cc1ccc(O)c([N+](=O)[O-])c1)C(=O)O (stereo not drawn),n,n,n,n,n
Cc1cc(C)n(Cc2ccc(NC(=O)c3nn(C)cc3[N+](=O)[O-])cc2)n1,n,u,n,-101,n
CCOC(=O)c1sc(NC(=O)CN2C(=O)NC3(CC(C)CC(C)(C)C3)C2=O)cc1C (stereo not drawn),u,11.2µM,n,n,n
O=C(/C=C/c1ccc([N+](=O)[O-])s1)N1CCN(c2ccccc2)CC1,x,u,x,-70,n
Cc1ccn2c(Nc3ccccc3C)c(-c3ccccn3)nc2c1,u,4µM,u,-81,u
CN(CCc1ccccc1)C(=O)c1ccc(NC(=O)Cc2ccc(NC(=O)C3CCCN(S(=O)(=O)c4cccc([N+](=O)[O-])c4)C3)cc2)cc1 (stereo not drawn),x,u,x,n,n
COC(=O)C(C)NC(=O)c1cn(-c2ccccc2OC)c(=O)c2ccccc12 (stereo not drawn),x,n,x,n,n
Cc1cn2c(=O)cc(COc3cccc(NC(=O)c4ccccc4C)c3)nc2s1,n,x,n,-68.7,n
CC(C)CNC(=O)c1c(N)n(/N=C/c2cccnc2)c2nc3ccccc3nc12,x,n,x,x,x
Cc1ccc(C(=O)OCC(=O)Nc2nc(-c3ccccc3)cs2)cc1NC(=O)c1ccco1,u,11µM,u,n,25µM
CN(CC(=O)Nc1ccc(S(=O)(=O)N2CCCC2)cc1)Cc1cccc(Cl)c1Cl,u,n,u,n,n
CCc1nc(N)nc(N)c1-c1ccc(N(C)Cc2ccccc2)c([N+](=O)[O-])c1,0.89µM,u,u,-97,22µM
CC(=O)C1=C(O)C(=O)N(c2cccc(C(=O)O)c2)[C@@H]1c1ccc(F)cc1,n,x,x,x,x
CCn1c(SCC(=O)N2CCCc3ccccc32)nc2ccccc2c1=O,u,5.01µM,u,u,u
CN(Cc1ccccc1)C(=O)c1cccc(NC(=O)Cc2ccc(NC(=O)C3CCN(S(=O)(=O)c4cccc([N+](=O)[O-])c4)CC3)cc2)c1,x,8.91µM,x,n,n
SMILES,MARV entry inh,HCV inhibitor,Lassa entry inh,HCMV antiviral,FMDV inh
COc1ccc(CC(=O)N2CC3ON=C(c4c(F)cccc4Cl)C3C2)cc1 (stereo not drawn),x,x,x,n,x
CCOc1ccccc1CNC(=O)c1cc2occc2n1C,x,n,x,n,n
Nc1nc(Nc2ccccc2F)nc(N2CCCC2)c1[N+](=O)[O-],u,8.91µM,n,n,n
Cc1ccc(Cn2c(=N)c(C(=O)NCC3CCCO3)cc3c(=O)n4ccccc4nc32)cc1 (stereo not drawn),u,u,u,n,n
COc1ccc(-c2noc(N3CCC(C(=O)N4CCN(c5ccccn5)CC4)CC3)n2)cc1,u,4.5µM,u,-83,13µM
O=C1NC(=O)N(Cc2ccccc2)C(=O)/C1=C\C=C\c1ccco1,u,n,u,-98.3,25.1µM
CCc1nc2ccc(C(=O)NCc3ccc4c(c3)OCO4)cn2c1N(C)C(=O)Cc1ccccc1,x,x,x,n,n
COc1ccc(CCCc2nnc(SCC(=O)N/N=C\c3ccc(O)c(OC)c3)o2)cc1C,u,u,u,n,22µM
Cc1ccc(OCC(=O)O/N=C(\N)Cc2ccc([N+](=O)[O-])cc2)cc1C,u,n,n,n,n
CCN(CC)C(=O)CSc1nc2cc3c(cc2c(=O)n1Cc1ccco1)OCO3,n,10µM,n,n,n
COc1ccccc1NC(=O)N(C)C[C@@H]1OCc2cnnn2CCCC(=O)N([C@@H](C)CO)C[C@H]1C,x,x,x,n,n
Cc1cc(C)n(Cc2ccc(NC(=O)c3ccc(COc4ccccc4Br)cc3)cc2)n1,u,4µM,u,-90,13µM
CCN(c1ccc(OC)cc1)S(=O)(=O)c1ccc(-c2ccc(=O)[nH]n2)o1,x,n,x,-63.5,n
CCOC(=O)CCCCCN1C(=O)c2cccc3cccc(c23)C1=O,x,n,x,-100.2,n
C#CCOCCOCCOCCNc1nc(N2CCN(C(=O)[C@H](CCCCN)n3cc(CN)nn3)CC2)nc(N2CCN(C(=O)[C@H](CCC(=O)O)n3cc([C@@H](N)CCSC)nn3)CC2)n1,x,n,x,n,n
O=c1[nH]c(CSc2ncccn2)nc2c1cnn2-c1ccccc1,n,n,n,n,n
COC(=O)C1=C(C(=O)OC)[C@@H]2N(CC=C(C)C)c3ccccc3[C@@]23CCC(=O)N(CCc2ccccn2)C3=N1,n,x,x,x,x
CCCn1c(SCC(=O)NC2CCCC2)nnc1C(C)C,n,n,n,n,n
O=S1(=O)CCOC[C@H](Cc2ccccc2)N1Cc1ccc(F)cc1,x,n,x,-66.8,n
CCC(C)NC(=O)c1ccc2c(c1)sc1nc(-c3ccc(OC)cc3)cn12 (stereo not drawn),x,x,n,x,n
CCC(=O)NC(C)c1cc(Cl)c2cccnc2c1O (stereo not drawn),x,x,x,-97,n
COc1ccc(C(=O)NCC2Cc3c(F)ccc(-c4nc(C)cnc4C)c3O2)cc1F (stereo not drawn),x,x,x,x,n
O=C(Nc1nc2cc(Cl)ccc2s1)C1CCCN(S(=O)(=O)c2cccc3cccnc23)C1 (stereo not drawn),n,11.2µM,x,x,n
CN(c1ccc(C(=O)Nc2ccc(S(=O)(=O)N3CCCC3)cc2)cc1)S(C)(=O)=O,u,5µM,u,-98,u
CC(C)c1nc(SCC(=O)N2CCCc3ccccc32)c2c(=O)n(C)c(=O)n(C)c2n1,n,10µM,x,n,u
SMILES,MARV entry inh,HCV inhibitor,Lassa entry inh,HCMV antiviral,FMDV inh
O=C(CCNS(=O)(=O)c1ccc(Br)cc1)N1CCCCCCC1,u,n,n,n,n
Cn1nccc1NC(=O)Nc1cccc(Cl)c1Cl,u,n,n,u,n
Cc1ccc(-n2c(SCC(=O)N3CCCc4ccccc43)nc3c([nH]c4ccccc43)c2=O)cc1,x,x,n,n,n
Cc1nc2ccccc2nc(C)c1=NOCc1cccc(Cl)c1,x,n,x,n,n
Cc1cccc(CCNC(=O)c2ccc(CSCc3cccc(Cl)c3)o2)c1,x,x,n,n,n
CCOC(=O)C1(CCc2ccccc2)CCN(Cc2ccc(OC)cc2)CC1,u,n,u,n,n
Cc1nc2ccn(Cc3cccs3)c(=O)c2cc1C(=O)Nc1ccccc1,x,x,n,n,n
NC(=O)CCN1CCN(CCOC2Cc3cc(Cl)ccc3Sc3ccccc32)CC1 (stereo not drawn),u,11µM,u,u,n
